Experiment [1] has as its target human Androgen Receptor (AR), AR (gene 367) (UniProt P10275). Nature of the experiment: ATG_hAR_XSP2: Attagene TRANS-FACTORIAL Multi-Species (XSP2) HepG2 Assay for human Androgen Receptor (AR) (AID 2283820). Put shortly:
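HepG2 cells transiently transfected with GAL4-UAS reporter units driven by chimeric NR-Gal4 proteins, stimulated with 3 nM 6-alpha-fluorotestosterone plus 1.5 nM norgestrel. Reporter mRNA quantified 24 h after dosing by RT-PCR and capillary electrophoresis; gain-of-signal versus DMSO.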

Experiment [2] concerns frog Androgen Receptor (AR), gene 399456. Nature of the experiment: ATG_frAR_XSP2: Attagene TRANS-FACTORIAL Multi-Species (XSP2) HepG2 Assay for frog Androgen Receptor (AR) (AID 2283824).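 Further: actives raise reporter signal above DMSO so AC50 reflects agonist-like induction.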 Put shortly: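 HepG2 cells transiently transfected with GAL4-UAS reporter units and frog (Xenopus laevis) AR-Gal4 chimera; reporter mRNA measured 24 h after dosing by RT-PCR and capillary electrophoresis. Gain of signal fitted relative to DMSO baseline.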

Experiment [3] deals with zebrafish Androgen Receptor (AR), gene 100005148. Nature of the experiment: ATG_zfAR_XSP2: Attagene TRANS-FACTORIAL Multi-Species (XSP2) HepG2 Assay for zebrafish Androgen Receptor (AR) (AID 2283825).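 Further: hits raise reporter mRNA above DMSO so AC50 reflects agonist-type gain.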 Put shortly: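 Zebrafish AR–GAL4 chimera transiently expressed with GAL4-UAS reporter in HepG2 cells, co-stimulated with 3 nM 6-alpha-fluorotestosterone and 1.5 nM norgestrel; 24 h dosing, reporter mRNA read by RT-PCR/capillary electrophoresis versus DMSO.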

Results filed as inconclusive are left out. The source holds several records for some structures; these can differ, active in one and inactive in another. Activity calls are given as the source filed them. How the source made its calls: active means hit-call score of the fitted dose curve at least 0.9, where 1 is the maximum; inconclusive means response in the unintended direction; inactive means score below 0.9.

What is called AC50 is the concentration at which the activity in the assay is half-maximal.

human Androgen Receptor (AR), AR (gene 367), sequence (P10275 whole entry, looked up, the tested form may be a part): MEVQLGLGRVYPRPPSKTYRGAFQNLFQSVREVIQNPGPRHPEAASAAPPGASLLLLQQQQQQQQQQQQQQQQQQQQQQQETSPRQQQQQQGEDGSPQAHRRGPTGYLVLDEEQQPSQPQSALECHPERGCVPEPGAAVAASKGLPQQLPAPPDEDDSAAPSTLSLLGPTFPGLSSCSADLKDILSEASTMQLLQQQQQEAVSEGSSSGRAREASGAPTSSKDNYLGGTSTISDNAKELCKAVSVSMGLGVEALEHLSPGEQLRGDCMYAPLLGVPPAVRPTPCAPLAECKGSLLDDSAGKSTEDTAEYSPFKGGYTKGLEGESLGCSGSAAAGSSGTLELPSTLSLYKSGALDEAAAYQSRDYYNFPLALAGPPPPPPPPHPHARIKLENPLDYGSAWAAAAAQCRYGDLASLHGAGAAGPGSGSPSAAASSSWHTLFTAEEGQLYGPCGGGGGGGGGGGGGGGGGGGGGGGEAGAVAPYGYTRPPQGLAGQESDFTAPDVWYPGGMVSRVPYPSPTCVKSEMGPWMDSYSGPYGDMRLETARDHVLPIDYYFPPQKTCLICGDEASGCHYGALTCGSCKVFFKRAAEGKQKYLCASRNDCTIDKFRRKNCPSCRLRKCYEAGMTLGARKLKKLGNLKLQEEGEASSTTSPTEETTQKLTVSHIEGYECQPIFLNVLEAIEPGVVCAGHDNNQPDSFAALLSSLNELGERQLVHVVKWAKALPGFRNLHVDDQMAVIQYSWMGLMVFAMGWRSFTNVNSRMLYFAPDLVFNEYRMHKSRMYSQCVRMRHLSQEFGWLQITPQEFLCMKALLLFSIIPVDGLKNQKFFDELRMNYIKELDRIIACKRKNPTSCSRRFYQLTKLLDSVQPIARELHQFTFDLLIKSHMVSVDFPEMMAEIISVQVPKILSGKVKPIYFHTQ

As for `CCC(=O)O[C@H]1CC[C@H]2[C@@H]3CCC4=CC(=O)CC[C@]4(C)[C@H]3CC[C@]12C`, in experiment [1], the outcome was inactive.
Turning to `C[C@]12CCC(=O)C=C1CC[C@@H]1[C@@H]2CC[C@@]2(C)[C@H]1CC[C@]2(C)O`, the values for the AC50 in experiment [2] and in experiment [3] were 7.39 nM (active) and 2.51 nM (active), respectively.
`CC(c1ccc(O)cc1)(c1ccc(O)cc1)c1ccc(O)cc1`: in experiment [2], the AC50 was 267 nM (active) and the compound was classed as inactive.

The values above are taken from PubChem BioAssay (EPA / NIEHS).
